The text below walks through data of PubChem BioAssay (NCI).

The panel holds about 83,000 compounds, 20% with a hit somewhere; the sample as a whole holds those more often.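 Compound tested at a single concentration for 48 hours in 96-well plates; a percent growth value below 10 was scored as active.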 Values without a mark were called inactive. Activity calls are given as the source filed them.

Holding throughout (assay): NCI-60 one-dose screen, 48 h (100 = growth as untreated, 0 = no growth, -100 = all killed)
Holding throughout (details): 10 µM unless noted

Test [1] relates to T-47D breast.
Test [2] concerns BT-549 breast.
Test [3] has as its system MDA-MB-435 melanoma.
Test [4] concerns SW-620 colon.
The test system of test [5] is MCF7 breast.
Test [6] relates to HCT-116 colon.
The test system of test [7] is HCC-2998 colon.
For test [8], the system named is KM12 colon.

Turning to `O=S(=O)(Nc1cc(Cl)ccc1Cl)c1ccc(-c2cnc(C3CC3)o2)cc1`, the growth is 28.7% in test [1]; 40.5% in test [2]; -12% (active) in test [3]; 21% in test [4]; 12.9% in test [5]; 21.5% in test [6]. The growth in test [7] is 67.4%; in test [8] it was 24%.

`Cc1nc2sc(C(=O)Nc3ccc(Br)cc3)c(N)c2cc1C(O)c1ccccc1` (stereo not given): the growth was 45.6% in test [1]; 71.1% in test [2]; 1.03% (active) in test [3]; 45.8% in test [4]; 33.8% in test [5]; 29.9% in test [6]. Further, the figures for the growth in test [7] and in test [8] were 76.5% and 49.2%, respectively.

As to `COc1ccc2cc1Oc1ccc(cc1)C[C@H]1c3c(cc4c(c3Oc3cc5c(cc3OC)CCN(C)[C@@H]5C2)OCO4)CCN1C`, the growth is 115% in test [1]; 52% in test [2]; 19% in test [3]; 55.3% in test [4]; 34.6% in test [5]; 19.2% in test [6]. The values for the growth in test [7] and in test [8] were 59.9% and 55.2%, respectively.

Consider `O=c1[nH]c(Cc2nc3ccccc3s2)nc2cc(Br)ccc12`, for which the growth in test [1] was 54.2%; in test [2], 70.2%; in test [3] it was 45.6%; in test [4], 61.3%; in test [5], 78.5%; in test [6] it was 50.6%. Moreover, the growth in test [7] was 84.1%; in test [8], 41.4%.

For the compound `CC(=O)c1c(C)nc2ccccc2c1/C=C/c1ccc(F)cc1`, the growth was 53.8% in test [1]; 87.1% in test [2]; 103% in test [3]; 97.1% in test [4]; 77.3% in test [5]; 74.6% in test [6]. Moreover, the results for the growth in test [7] and in test [8] were 99% and 90.7%, respectively.

`COC(=O)/C=C1/SC(=Nc2ccc(C(F)(F)F)cc2)N(CCc2c[nH]c3ccc(O)cc23)C1=O`: the growth in test [1] was 17.3%; in test [2], -32.7% (active); in test [3], 24%; in test [4], 3.9% (active); in test [5] it was 12.5%; in test [6], -71.9% (active). Moreover, the figures for the growth in test [7] and in test [8] were -61.4% (active) and 18.3%, respectively.

Regarding `COc1ccc(-c2cc(-c3cc(OC)c(OC)c(OC)c3)c(C#N)c(=O)n2CCCCC(=O)NO)cc1`, the growth in test [1] was 50.7%; in test [2] it was 92.7%; in test [3], 37.7%; in test [4], 47.9%; in test [5], 66.5%; in test [6], 25.1%. In addition, the values for the growth in test [7] and in test [8] were 87.5% and 73.1%, respectively.

On to `COC(CC(F)F)c1cn(S(=O)(=O)c2ccc(C)cc2)c2ccccc12` (stereo not given), for which the growth in test [1] is 30.8%; in test [2] it was 34.9%; in test [3] it was -43.8% (active); in test [4], 12.9%; in test [5], 13.6%; in test [6], 17.2%. Also, the figures for the growth in test [7] and in test [8] were 63.3% and 19.3%, respectively.

Regarding `COc1cc(-c2nc3sccn3c2-c2ccnc(NCCNS(=O)(=O)c3ccccc3)n2)ccc1F`, the growth was 14.3% in test [1]; 67.8% in test [2]; 26% in test [3]; 86.4% in test [4]; 37.9% in test [5]; 42.6% in test [6]. Also, the growth in test [7] was 96.5%; in test [8] it was 17.1%.

Regarding `CCOCCNC1=C(Cl)C(=O)c2ccccc2C1=O`, the growth in test [1] is 90.8%; in test [2] it was 107%; in test [3], 104%; in test [4], 110%; in test [5], 69.1%; in test [6], 88.1%. Also, the growth in test [7] is 112%; in test [8], 91.4%.

`O=C(O)CCN1C(=O)/C(=C/C(Cl)=C/c2ccccc2)SC1=S`: the growth in test [1] was 28.8%; in test [2], 16.9%; in test [3] it was -63.4% (active); in test [4] it was 7.78% (active); in test [5], 15.7%; in test [6] it was -19% (active). Further, the growth in test [7] was 4.75% (active); in test [8] it was 15.3%.

Regarding `CN1CCc2nc3sc(C(N)=O)c(N)c3c(-c3cccs3)c2C1`, the growth in test [1] was 42.9%; in test [2], 10.7%; in test [3], 29.6%; in test [4] it was 35%; in test [5] it was 12.6%; in test [6], 4.02% (active). For the same compound, the growth in test [7] is 53.5%; in test [8], 6.55% (active).

Regarding `COc1ccc(F)cc1/C=C/C(=O)/C=C(/C=C/c1cc(F)ccc1OC)OB(F)F`, the growth is 36.4% in test [1]; 33.7% in test [2]; 2.57% (active) in test [3]; 14.1% in test [4]; 29.2% in test [5]; 0.9% (active) in test [6]. Besides, the growth in test [7] was 104%; in test [8] it was 73.6%.

For `COc1ccc(/C=C/C(=O)c2cc3c(N)c(C(=O)Nc4cccc5ccccc45)sc3nc2C)cc1`, the growth was 66.4% in test [1]; 87.5% in test [2]; -18.8% (active) in test [3]; 24.8% in test [4]; 13.5% in test [5]; 86.6% in test [6]. The growth in test [7] was 94.9%; in test [8], 74.4%.

For `O=C(O)c1cn(C2CC2)c2cc(N3CCN(Cc4ccc5ccccc5c4O)CC3)c(F)cc2c1=O`, the growth in test [1] is 30.9%; in test [2], -59.1% (active); in test [3], 33.6%; in test [4], 36.1%; in test [5], 17%; in test [6] it was 14.5%. For the same compound, the growth in test [7] was 41.9%; in test [8], 42.4%.
